# B1: unnamed (peptide)
# chain: ITHRLRISIPGITGR
# B2: unnamed (peptide)
# chain: VKPRQLFPIPLNKVD
# Experiments:
# Test in all cases: SPOT peptide array binding signal intensity (averaged, normalized) (arbitrary units (background-subtracted, floor 0; scale differs between SH3 domains)); higher = stronger binding of the SH3 domain to the peptide
# [1] = target: AgAbp1
# Procedure, shortened: (§1)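 Four yeast species supplied the SH3 domains, which were expressed as GST fusions in E. coli BL21(DE3) and purified on glutathione Sepharose. Incubation with cellulose membranes carrying synthetic 15-mer peptides, cysteines exchanged for serines, ran overnight at 4°C at 10 μg/ml in TBS-based blocking buffer. Binding signal is reported as normalized, background-subtracted spot intensity averaged over replicates, in arbitrary units not shared between domains.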
# [2] = target: AgBbc1
# Procedure, shortened: as §1
# [3] = target: AgBem1-D1
# Procedure, shortened: as §1
# [4] = target: AgBzz1-D1
# Procedure, shortened: as §1
# [5] = target: AgBzz1-D2
# Procedure, shortened: as §1
# [6] = target: AgCyk3
# Procedure, shortened: as §1
# [7] = target: AgFus1
# Procedure, shortened: as §1
# [8] = target: AgHof1
# Procedure, shortened: as §1
# [9] = target: AgHse1
# Procedure, shortened: as §1
# [10] = target: AgLsb1
# Procedure, shortened: as §1
# [11] = target: AgLsb4
# Procedure, shortened: as §1
# [12] = target: AgMyo5
# Procedure, shortened: as §1
# [13] = target: AgNbp2
# Procedure, shortened: as §1
# [14] = target: AgRvs167
# Procedure, shortened: as §1
# [15] = target: AgSho1
# Procedure, shortened: as §1
# [16] = target: AgSla1-D1-D2
# Procedure, shortened: as §1
# [17] = target: AgSla1-D3
# Procedure, shortened: as §1
# [18] = target: CaAbp1-D1
# Procedure, shortened: as §1
# [19] = target: CaAbp1-D2
# Procedure, shortened: as §1
# [20] = target: CaBbc1
# Procedure, shortened: as §1
# [21] = target: CaBem1-D1
# Procedure, shortened: as §1
# [22] = target: CaBzz1-D1
# Procedure, shortened: as §1
# [23] = target: CaBzz1-D2
# Procedure, shortened: as §1
# [24] = target: CaCyk3
# Procedure, shortened: as §1
# [25] = target: CaFus1
# Procedure, shortened: as §1
# [26] = target: CaHof1
# Procedure, shortened: as §1
# [27] = target: CaHse1
# Procedure, shortened: as §1
# [28] = target: CaLsb1
# Procedure, shortened: as §1
# [29] = target: CaLsb4
# Procedure, shortened: as §1
# [30] = target: CaMyo5
# Procedure, shortened: as §1
# [31] = target: CaNbp2
# Procedure, shortened: as §1
# [32] = target: CaRvs167
# Procedure, shortened: as §1
# [33] = target: CaRvs167-3
# Procedure, shortened: as §1
# [34] = target: CaSho1
# Procedure, shortened: as §1
# [35] = target: CaSla1-D1-D2
# Procedure, shortened: as §1
# [36] = target: CaSla1-D3
# Procedure, shortened: as §1
# [37] = target: ScAbp1
# Procedure, shortened: as §1
# [38] = target: ScBbc1
# Procedure, shortened: as §1
# [39] = target: ScBem1-D1
# Procedure, shortened: as §1
# [40] = target: ScBzz1-D1
# Procedure, shortened: as §1
# [41] = target: ScBzz1-D2
# Procedure, shortened: as §1
# [42] = target: ScCyk3
# Procedure, shortened: as §1
# [43] = target: ScFus1
# Procedure, shortened: as §1
# [44] = target: ScHof1
# Procedure, shortened: as §1
# [45] = target: ScHse1
# Procedure, shortened: as §1
# [46] = target: ScLsb1
# Procedure, shortened: as §1
# [47] = target: ScLsb2
# Procedure, shortened: as §1
# [48] = target: ScLsb3
# Procedure, shortened: as §1
# [49] = target: ScLsb4
# Procedure, shortened: as §1
# [50] = target: ScMyo3
# Procedure, shortened: as §1
# [51] = target: ScMyo5
# Procedure, shortened: as §1
# [52] = target: ScNbp2
# Procedure, shortened: as §1
# [53] = target: ScPex13
# Procedure, shortened: as §1
# [54] = target: ScRvs167
# Procedure, shortened: as §1
# [55] = target: ScSho1
# Procedure, shortened: as §1
# [56] = target: ScSla1-D1-D2
# Procedure, shortened: as §1
# [57] = target: ScSla1-D3
# Procedure, shortened: as §1
# [58] = target: SpAbp1-D1
# Procedure, shortened: as §1
# [59] = target: SpBbc1
# Procedure, shortened: as §1
# [60] = target: SpBzz1-D1
# Procedure, shortened: as §1
# [61] = target: SpBzz1-D2
# Procedure, shortened: as §1
# [62] = target: SpCyk3
# Procedure, shortened: as §1
# [63] = target: SpHof1
# Procedure, shortened: as §1
# [64] = target: SpHof1-2
# Procedure, shortened: as §1
# [65] = target: SpHof1-3
# Procedure, shortened: as §1
# [66] = target: SpHse1
# Procedure, shortened: as §1
# [67] = target: SpLsb1
# Procedure, shortened: as §1
# [68] = target: SpLsb4
# Procedure, shortened: as §1
# [69] = target: SpMyo1
# Procedure, shortened: as §1
# [70] = target: SpNbp2
# Procedure, shortened: as §1
# [71] = target: SpPex13
# Procedure, shortened: as §1
# [72] = target: SpRvs167
# Procedure, shortened: as §1
# [73] = target: SpSla1-D1-D2
# Procedure, shortened: as §1
# [74] = target: SpSla1-D3
# Procedure, shortened: as §1
binder,measurement,setting,value
B1,SPOT peptide array binding signal intensity,[1],4.5
same,SPOT peptide array binding signal intensity,[2],199
same,SPOT peptide array binding signal intensity,[3],314
same,SPOT peptide array binding signal intensity,[4],121
same,SPOT peptide array binding signal intensity,[5],236
same,SPOT peptide array binding signal intensity,[6],10
same,SPOT peptide array binding signal intensity,[7],1770
same,SPOT peptide array binding signal intensity,[8],112
same,SPOT peptide array binding signal intensity,[9],580
same,SPOT peptide array binding signal intensity,[10],54.5
same,SPOT peptide array binding signal intensity,[11],687
same,SPOT peptide array binding signal intensity,[12],≤ 0
same,SPOT peptide array binding signal intensity,[13],101
same,SPOT peptide array binding signal intensity,[14],16.7
same,SPOT peptide array binding signal intensity,[15],329
same,SPOT peptide array binding signal intensity,[16],116
same,SPOT peptide array binding signal intensity,[17],6
same,SPOT peptide array binding signal intensity,[18],111
same,SPOT peptide array binding signal intensity,[19],39
same,SPOT peptide array binding signal intensity,[20],306
same,SPOT peptide array binding signal intensity,[21],84
same,SPOT peptide array binding signal intensity,[22],362
same,SPOT peptide array binding signal intensity,[23],226
same,SPOT peptide array binding signal intensity,[24],37.5
same,SPOT peptide array binding signal intensity,[25],2510
same,SPOT peptide array binding signal intensity,[26],1.75
same,SPOT peptide array binding signal intensity,[27],62.5
same,SPOT peptide array binding signal intensity,[28],5
same,SPOT peptide array binding signal intensity,[29],141
same,SPOT peptide array binding signal intensity,[30],20.8
B2,SPOT peptide array binding signal intensity,[1],5
same,SPOT peptide array binding signal intensity,[2],≤ 0
same,SPOT peptide array binding signal intensity,[3],14.5
same,SPOT peptide array binding signal intensity,[4],61
same,SPOT peptide array binding signal intensity,[5],40.5
same,SPOT peptide array binding signal intensity,[6],≤ 0
same,SPOT peptide array binding signal intensity,[7],23
same,SPOT peptide array binding signal intensity,[8],56.2
same,SPOT peptide array binding signal intensity,[9],60.5
same,SPOT peptide array binding signal intensity,[10],1600
same,SPOT peptide array binding signal intensity,[11],≤ 0
same,SPOT peptide array binding signal intensity,[12],1
same,SPOT peptide array binding signal intensity,[13],18
same,SPOT peptide array binding signal intensity,[14],5
same,SPOT peptide array binding signal intensity,[15],8
same,SPOT peptide array binding signal intensity,[16],1
same,SPOT peptide array binding signal intensity,[17],8.5
same,SPOT peptide array binding signal intensity,[18],98
same,SPOT peptide array binding signal intensity,[19],43
same,SPOT peptide array binding signal intensity,[20],9
same,SPOT peptide array binding signal intensity,[21],14
same,SPOT peptide array binding signal intensity,[22],110
same,SPOT peptide array binding signal intensity,[23],59
same,SPOT peptide array binding signal intensity,[24],≤ 0
same,SPOT peptide array binding signal intensity,[25],138
same,SPOT peptide array binding signal intensity,[26],2
same,SPOT peptide array binding signal intensity,[27],3.25
same,SPOT peptide array binding signal intensity,[28],0.5
same,SPOT peptide array binding signal intensity,[29],7
same,SPOT peptide array binding signal intensity,[30],1
same,SPOT peptide array binding signal intensity,[31],105
same,SPOT peptide array binding signal intensity,[32],54.5
same,SPOT peptide array binding signal intensity,[33],3
same,SPOT peptide array binding signal intensity,[34],30
same,SPOT peptide array binding signal intensity,[35],≤ 0
same,SPOT peptide array binding signal intensity,[36],3.25
same,SPOT peptide array binding signal intensity,[37],71
same,SPOT peptide array binding signal intensity,[38],≤ 0
same,SPOT peptide array binding signal intensity,[39],≤ 0
same,SPOT peptide array binding signal intensity,[40],17
same,SPOT peptide array binding signal intensity,[41],135
same,SPOT peptide array binding signal intensity,[42],3
same,SPOT peptide array binding signal intensity,[43],11
same,SPOT peptide array binding signal intensity,[44],3.75
same,SPOT peptide array binding signal intensity,[45],196
same,SPOT peptide array binding signal intensity,[46],374
same,SPOT peptide array binding signal intensity,[47],201
same,SPOT peptide array binding signal intensity,[48],54.5
same,SPOT peptide array binding signal intensity,[49],≤ 0
same,SPOT peptide array binding signal intensity,[50],2
same,SPOT peptide array binding signal intensity,[51],4
same,SPOT peptide array binding signal intensity,[52],18
same,SPOT peptide array binding signal intensity,[53],1.5
same,SPOT peptide array binding signal intensity,[54],48.3
same,SPOT peptide array binding signal intensity,[55],139
same,SPOT peptide array binding signal intensity,[56],1.5
same,SPOT peptide array binding signal intensity,[57],≤ 0
same,SPOT peptide array binding signal intensity,[58],29
same,SPOT peptide array binding signal intensity,[59],≤ 0
same,SPOT peptide array binding signal intensity,[60],156
same,SPOT peptide array binding signal intensity,[61],≤ 0
same,SPOT peptide array binding signal intensity,[62],≤ 0
same,SPOT peptide array binding signal intensity,[63],11.5
same,SPOT peptide array binding signal intensity,[64],5.5
same,SPOT peptide array binding signal intensity,[65],310
same,SPOT peptide array binding signal intensity,[66],84.5
same,SPOT peptide array binding signal intensity,[67],133
same,SPOT peptide array binding signal intensity,[68],28.5
same,SPOT peptide array binding signal intensity,[69],3.25
same,SPOT peptide array binding signal intensity,[70],21.5
same,SPOT peptide array binding signal intensity,[71],6
same,SPOT peptide array binding signal intensity,[72],10
same,SPOT peptide array binding signal intensity,[73],≤ 0
same,SPOT peptide array binding signal intensity,[74],≤ 0
